# Experiments:
# [1] = molecular target: Ephrin type-A receptor 4 (Homo sapiens) (UniProt P54764); conditions: at 1 µM
# [2] = molecular target: Ephrin type-A receptor 7 (Homo sapiens) (UniProt Q15375); conditions: at 10 µM
# [3] = molecular target: T1, Ephrin type-A receptor 8 (Homo sapiens) (UniProt P29322); conditions: at 1 µM
# T1 sequence (whole entry): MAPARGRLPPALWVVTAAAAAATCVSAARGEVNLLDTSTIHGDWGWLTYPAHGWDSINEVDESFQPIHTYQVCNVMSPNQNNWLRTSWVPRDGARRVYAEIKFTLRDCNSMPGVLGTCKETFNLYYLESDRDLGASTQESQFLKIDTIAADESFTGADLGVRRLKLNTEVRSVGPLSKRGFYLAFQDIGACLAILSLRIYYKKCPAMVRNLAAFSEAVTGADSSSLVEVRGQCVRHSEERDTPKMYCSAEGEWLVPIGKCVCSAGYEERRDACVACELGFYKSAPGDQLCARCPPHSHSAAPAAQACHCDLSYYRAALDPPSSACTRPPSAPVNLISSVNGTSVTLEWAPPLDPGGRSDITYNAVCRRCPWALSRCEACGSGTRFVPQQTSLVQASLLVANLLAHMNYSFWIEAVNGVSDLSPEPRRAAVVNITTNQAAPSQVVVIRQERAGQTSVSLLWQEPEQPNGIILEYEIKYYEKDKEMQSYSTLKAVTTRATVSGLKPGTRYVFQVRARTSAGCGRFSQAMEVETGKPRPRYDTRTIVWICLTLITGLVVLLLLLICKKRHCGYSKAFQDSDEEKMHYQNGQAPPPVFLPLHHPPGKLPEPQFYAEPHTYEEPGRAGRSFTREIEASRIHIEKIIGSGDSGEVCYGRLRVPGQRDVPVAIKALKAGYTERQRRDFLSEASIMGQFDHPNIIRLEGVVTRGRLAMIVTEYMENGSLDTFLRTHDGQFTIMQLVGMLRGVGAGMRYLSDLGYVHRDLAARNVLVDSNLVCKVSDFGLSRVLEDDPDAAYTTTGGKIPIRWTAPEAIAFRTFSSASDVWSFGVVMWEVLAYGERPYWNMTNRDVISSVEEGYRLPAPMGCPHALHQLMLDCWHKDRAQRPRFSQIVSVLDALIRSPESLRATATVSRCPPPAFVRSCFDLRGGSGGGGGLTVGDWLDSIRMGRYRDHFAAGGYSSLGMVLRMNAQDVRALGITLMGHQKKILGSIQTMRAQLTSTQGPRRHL
# [4] = molecular target: T1, Ephrin type-A receptor 8 (Homo sapiens); conditions: at 10 µM
# [5] = molecular target: T2, Ephrin type-B receptor 1 (Homo sapiens) (UniProt P54762); conditions: at 10 µM
# T2 sequence (whole entry): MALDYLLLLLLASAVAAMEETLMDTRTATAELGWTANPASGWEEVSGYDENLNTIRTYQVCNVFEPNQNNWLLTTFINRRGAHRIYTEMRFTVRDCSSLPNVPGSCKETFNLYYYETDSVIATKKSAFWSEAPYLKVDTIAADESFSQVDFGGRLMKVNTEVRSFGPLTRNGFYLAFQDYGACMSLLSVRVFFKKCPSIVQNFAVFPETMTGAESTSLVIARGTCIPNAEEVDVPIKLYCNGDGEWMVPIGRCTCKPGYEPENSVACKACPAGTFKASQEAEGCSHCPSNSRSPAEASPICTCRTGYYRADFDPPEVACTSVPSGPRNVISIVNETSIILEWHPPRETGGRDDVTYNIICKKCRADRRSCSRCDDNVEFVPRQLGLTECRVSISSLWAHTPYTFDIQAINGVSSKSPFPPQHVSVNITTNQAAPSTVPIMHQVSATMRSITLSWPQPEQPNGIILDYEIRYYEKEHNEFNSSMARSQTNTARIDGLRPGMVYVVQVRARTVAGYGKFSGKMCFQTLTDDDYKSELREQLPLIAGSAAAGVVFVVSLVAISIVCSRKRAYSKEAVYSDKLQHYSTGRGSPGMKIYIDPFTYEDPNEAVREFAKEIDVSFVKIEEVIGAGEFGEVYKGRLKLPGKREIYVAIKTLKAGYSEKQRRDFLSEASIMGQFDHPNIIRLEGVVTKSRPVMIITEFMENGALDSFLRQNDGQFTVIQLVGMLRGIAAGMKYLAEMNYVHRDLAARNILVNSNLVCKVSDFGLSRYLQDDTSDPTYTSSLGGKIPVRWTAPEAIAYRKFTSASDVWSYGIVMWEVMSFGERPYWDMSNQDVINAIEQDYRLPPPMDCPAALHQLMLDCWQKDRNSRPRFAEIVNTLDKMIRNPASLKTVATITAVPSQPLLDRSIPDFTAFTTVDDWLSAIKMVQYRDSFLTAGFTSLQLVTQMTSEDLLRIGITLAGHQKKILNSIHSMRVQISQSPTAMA
# [6] = molecular target: T3, Ephrin type-B receptor 3 (Homo sapiens) (UniProt P54753); conditions: at 1 µM
# T3 sequence (whole entry): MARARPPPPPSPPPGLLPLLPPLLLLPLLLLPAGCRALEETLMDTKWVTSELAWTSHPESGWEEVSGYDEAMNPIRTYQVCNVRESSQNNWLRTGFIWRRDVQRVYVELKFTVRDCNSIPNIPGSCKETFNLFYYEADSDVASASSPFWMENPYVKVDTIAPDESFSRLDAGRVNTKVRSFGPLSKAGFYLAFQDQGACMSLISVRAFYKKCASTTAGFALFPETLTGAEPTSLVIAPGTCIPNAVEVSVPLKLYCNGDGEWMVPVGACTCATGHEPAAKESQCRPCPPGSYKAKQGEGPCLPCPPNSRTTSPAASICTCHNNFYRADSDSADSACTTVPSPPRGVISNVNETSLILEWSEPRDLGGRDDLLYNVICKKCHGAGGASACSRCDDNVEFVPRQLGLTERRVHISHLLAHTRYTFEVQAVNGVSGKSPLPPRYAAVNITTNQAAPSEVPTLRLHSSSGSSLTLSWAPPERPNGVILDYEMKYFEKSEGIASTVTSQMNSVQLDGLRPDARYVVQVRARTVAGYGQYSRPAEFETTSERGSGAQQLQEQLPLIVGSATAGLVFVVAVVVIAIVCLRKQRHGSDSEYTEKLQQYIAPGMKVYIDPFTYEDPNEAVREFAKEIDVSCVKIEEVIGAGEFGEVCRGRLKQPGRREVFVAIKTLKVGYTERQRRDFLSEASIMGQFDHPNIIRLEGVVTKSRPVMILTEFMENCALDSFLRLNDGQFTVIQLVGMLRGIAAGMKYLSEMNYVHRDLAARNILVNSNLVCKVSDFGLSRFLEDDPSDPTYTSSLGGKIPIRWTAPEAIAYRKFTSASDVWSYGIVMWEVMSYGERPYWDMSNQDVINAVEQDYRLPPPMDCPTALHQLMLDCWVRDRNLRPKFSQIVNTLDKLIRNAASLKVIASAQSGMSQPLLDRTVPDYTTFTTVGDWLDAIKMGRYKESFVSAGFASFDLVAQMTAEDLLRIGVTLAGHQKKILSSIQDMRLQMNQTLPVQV
# [7] = molecular target: T3, Ephrin type-B receptor 3 (Homo sapiens); conditions: at 10 µM
# [8] = molecular target: T4, Ephrin type-B receptor 4 (Homo sapiens) (UniProt P54760); conditions: at 1 µM
# T4 sequence (whole entry): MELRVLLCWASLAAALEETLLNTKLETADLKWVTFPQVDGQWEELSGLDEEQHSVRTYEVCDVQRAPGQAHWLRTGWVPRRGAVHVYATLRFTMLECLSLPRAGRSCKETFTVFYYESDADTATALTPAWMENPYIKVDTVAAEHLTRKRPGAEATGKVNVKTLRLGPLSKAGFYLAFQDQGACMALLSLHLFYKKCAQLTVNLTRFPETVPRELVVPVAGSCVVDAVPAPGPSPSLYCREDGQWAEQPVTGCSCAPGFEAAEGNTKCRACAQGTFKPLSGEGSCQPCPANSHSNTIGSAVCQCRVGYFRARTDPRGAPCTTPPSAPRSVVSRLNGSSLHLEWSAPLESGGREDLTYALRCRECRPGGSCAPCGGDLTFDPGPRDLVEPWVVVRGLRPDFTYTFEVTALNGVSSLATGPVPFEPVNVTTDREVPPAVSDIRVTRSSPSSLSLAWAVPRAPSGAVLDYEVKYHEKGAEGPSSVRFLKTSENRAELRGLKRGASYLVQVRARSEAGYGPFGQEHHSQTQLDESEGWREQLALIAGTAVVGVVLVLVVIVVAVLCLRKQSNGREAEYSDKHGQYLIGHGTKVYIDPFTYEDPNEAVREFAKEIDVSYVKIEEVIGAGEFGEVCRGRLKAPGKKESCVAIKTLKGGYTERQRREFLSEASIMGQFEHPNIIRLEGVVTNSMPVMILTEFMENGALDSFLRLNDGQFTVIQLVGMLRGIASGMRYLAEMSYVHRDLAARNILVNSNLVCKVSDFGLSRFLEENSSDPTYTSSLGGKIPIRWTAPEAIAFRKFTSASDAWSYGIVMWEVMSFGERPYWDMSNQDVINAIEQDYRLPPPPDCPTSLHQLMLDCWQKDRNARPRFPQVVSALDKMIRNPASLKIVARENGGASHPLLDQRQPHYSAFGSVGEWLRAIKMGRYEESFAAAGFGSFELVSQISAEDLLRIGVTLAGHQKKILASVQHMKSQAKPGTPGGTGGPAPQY
# [9] = molecular target: T4, Ephrin type-B receptor 4 (Homo sapiens); conditions: at 10 µM
# [10] = molecular target: Receptor tyrosine-protein kinase erbB-4 (Homo sapiens) (UniProt Q15303); conditions: at 1 µM
# Chain of Receptor tyrosine-protein kinase erbB-4 (Homo sapiens) (Q15303 whole entry): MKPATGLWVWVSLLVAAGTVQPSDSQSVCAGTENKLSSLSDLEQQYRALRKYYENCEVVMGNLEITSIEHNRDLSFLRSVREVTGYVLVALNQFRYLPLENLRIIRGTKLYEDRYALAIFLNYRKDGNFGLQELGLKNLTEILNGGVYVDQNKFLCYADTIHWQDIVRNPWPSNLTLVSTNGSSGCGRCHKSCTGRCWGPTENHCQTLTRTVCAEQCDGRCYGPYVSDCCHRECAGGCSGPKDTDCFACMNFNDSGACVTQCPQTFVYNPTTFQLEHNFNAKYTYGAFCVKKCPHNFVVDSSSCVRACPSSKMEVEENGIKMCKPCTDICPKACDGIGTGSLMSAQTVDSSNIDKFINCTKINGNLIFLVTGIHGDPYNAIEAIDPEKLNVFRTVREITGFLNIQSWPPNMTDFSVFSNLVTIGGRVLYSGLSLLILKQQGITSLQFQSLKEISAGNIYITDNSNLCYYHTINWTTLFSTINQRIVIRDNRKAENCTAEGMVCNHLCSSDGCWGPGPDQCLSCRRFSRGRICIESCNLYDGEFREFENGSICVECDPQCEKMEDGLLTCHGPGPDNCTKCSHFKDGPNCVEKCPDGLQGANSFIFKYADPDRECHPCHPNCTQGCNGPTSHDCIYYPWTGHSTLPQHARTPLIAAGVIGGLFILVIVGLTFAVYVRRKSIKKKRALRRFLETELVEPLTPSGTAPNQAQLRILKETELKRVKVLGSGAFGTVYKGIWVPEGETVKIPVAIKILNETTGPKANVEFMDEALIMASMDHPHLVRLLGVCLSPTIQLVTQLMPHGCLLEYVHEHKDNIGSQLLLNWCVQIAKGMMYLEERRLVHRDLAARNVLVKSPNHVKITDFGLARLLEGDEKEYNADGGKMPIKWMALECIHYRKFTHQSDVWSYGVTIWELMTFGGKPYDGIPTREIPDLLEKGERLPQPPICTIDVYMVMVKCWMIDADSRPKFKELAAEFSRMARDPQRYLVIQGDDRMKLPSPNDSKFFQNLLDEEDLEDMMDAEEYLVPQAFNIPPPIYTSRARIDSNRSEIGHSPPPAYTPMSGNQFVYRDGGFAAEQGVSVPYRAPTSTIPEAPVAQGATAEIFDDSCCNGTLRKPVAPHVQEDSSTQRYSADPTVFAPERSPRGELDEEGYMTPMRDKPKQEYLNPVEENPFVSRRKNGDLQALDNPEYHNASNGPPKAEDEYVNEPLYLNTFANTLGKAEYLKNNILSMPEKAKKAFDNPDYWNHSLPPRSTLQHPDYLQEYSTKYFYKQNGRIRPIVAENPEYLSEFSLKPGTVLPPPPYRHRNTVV
# [11] = molecular target: Receptor tyrosine-protein kinase erbB-4 (Homo sapiens) (UniProt Q15303); conditions: at 10 µM
# [12] = molecular target: Focal adhesion kinase 1 (Homo sapiens) (UniProt Q05397); conditions: at 1 µM
# Chain of Focal adhesion kinase 1 (Homo sapiens) (Q05397 2-1052 limits assumed): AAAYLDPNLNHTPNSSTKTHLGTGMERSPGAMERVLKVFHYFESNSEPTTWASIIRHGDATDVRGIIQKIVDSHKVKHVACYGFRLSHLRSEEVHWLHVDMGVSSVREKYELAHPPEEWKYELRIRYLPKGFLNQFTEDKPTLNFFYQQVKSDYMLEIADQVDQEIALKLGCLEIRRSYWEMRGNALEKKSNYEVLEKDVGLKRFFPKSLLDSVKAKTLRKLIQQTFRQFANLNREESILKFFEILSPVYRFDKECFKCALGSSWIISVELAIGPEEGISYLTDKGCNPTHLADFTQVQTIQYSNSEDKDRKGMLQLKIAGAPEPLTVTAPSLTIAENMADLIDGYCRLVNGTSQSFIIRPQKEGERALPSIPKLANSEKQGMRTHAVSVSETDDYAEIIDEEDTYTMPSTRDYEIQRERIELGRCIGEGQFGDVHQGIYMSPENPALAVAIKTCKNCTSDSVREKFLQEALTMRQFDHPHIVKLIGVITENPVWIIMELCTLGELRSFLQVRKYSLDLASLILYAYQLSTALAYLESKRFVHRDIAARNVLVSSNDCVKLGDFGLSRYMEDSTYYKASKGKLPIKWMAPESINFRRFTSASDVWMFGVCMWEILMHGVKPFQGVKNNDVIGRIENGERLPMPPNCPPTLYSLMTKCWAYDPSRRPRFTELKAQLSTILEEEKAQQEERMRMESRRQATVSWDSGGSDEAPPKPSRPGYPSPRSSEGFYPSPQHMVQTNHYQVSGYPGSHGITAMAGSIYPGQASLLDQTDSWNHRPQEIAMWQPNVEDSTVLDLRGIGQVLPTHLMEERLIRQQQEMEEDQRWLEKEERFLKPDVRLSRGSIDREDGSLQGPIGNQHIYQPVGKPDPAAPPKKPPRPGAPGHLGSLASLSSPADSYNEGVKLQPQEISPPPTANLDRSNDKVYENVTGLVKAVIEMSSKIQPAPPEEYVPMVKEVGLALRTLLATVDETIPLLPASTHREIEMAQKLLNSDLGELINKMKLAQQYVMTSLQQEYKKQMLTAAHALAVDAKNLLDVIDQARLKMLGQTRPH
# Chain of Ephrin type-A receptor 4 (Homo sapiens) (P54764 whole entry): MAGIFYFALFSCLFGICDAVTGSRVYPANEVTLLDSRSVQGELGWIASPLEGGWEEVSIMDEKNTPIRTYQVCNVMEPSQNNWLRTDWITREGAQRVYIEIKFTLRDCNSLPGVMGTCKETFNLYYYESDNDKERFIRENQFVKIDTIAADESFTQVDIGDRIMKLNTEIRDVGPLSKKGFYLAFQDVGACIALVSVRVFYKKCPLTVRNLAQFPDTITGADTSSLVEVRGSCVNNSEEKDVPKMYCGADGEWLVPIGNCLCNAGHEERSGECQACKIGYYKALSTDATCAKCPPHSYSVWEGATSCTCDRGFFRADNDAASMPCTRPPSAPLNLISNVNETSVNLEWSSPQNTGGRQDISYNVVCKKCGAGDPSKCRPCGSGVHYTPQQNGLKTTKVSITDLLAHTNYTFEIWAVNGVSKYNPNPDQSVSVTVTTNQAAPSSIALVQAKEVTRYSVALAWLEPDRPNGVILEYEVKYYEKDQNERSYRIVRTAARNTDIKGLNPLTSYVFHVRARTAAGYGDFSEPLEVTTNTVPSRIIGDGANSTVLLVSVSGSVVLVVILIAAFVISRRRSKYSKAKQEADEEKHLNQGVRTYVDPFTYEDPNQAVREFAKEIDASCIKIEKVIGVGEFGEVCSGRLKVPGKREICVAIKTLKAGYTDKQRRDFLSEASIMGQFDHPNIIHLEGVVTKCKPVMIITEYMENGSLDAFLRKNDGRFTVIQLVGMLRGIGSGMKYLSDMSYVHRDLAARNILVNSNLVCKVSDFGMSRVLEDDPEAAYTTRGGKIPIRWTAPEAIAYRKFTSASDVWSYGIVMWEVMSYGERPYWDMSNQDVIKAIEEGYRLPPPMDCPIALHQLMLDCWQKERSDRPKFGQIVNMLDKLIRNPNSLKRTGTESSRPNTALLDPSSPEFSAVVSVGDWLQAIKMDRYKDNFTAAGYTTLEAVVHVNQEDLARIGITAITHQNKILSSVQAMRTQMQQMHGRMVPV
# Chain of Ephrin type-A receptor 7 (Homo sapiens) (Q15375 28-998 limits assumed): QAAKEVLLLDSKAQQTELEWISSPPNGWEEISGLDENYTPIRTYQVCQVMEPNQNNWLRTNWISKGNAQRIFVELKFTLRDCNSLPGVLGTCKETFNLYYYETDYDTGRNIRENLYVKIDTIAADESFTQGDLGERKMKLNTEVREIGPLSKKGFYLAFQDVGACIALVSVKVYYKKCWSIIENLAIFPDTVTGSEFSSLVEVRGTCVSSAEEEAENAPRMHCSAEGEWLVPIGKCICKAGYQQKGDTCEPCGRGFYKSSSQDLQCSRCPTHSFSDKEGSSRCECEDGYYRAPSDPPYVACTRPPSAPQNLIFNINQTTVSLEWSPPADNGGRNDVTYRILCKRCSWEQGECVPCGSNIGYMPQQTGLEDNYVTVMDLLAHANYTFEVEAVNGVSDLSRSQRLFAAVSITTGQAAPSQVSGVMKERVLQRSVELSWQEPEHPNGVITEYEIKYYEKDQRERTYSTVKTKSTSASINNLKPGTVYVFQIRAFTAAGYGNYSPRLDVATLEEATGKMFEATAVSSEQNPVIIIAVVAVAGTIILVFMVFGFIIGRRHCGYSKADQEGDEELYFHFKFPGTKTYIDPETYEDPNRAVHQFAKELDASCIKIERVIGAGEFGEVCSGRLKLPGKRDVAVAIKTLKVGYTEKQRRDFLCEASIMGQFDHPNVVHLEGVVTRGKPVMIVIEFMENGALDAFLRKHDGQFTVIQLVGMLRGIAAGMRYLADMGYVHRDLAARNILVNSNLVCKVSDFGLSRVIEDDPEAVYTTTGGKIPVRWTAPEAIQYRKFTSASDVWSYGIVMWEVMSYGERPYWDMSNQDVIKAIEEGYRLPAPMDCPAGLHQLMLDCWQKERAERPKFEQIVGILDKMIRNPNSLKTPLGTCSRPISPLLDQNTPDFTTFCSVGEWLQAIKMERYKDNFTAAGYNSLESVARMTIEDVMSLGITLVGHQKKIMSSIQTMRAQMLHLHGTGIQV
compound,measurement,setting,value
N#C/C(=C1/Nc2ccccc2S1)c1ccnc(NCCc2cccnc2)n1,residual activity,[1],123%
same,residual activity,[2],77%
same,residual activity,[3],98%
same,residual activity,[4],83%
same,residual activity,[5],55%
same,residual activity,[6],141% (inactive)
same,residual activity,[7],74%
same,residual activity,[8],72%
same,residual activity,[9],73%
same,residual activity,[10],88%
same,residual activity,[11],61%
same,residual activity,[12],100%
